Screening results deposited in PubChem BioAssay by several laboratories.
The list is not random: actives were taken first. Their share in the collection is about 22%.
CYP2C19 act: cytochrome P450 2C19 (human) activation. P33261. recombinant CYP2C19, luciferin-H EGE luminescence; active compounds read high; 0 = fully inhibited enzyme, 1 = untreated enzyme. activation factor at 5 µM. 96,000 tested, under 10 active;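 active = activation factor of at least 2 at 5 µM in the primary screen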;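 note: 0 = wells with 2.5 mM tranylcypromine and 1 = vehicle-only wells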
CYP2C9 inh: blocks human cytochrome P450 2C9; CYP2C9 Supersomes, luciferin-H conversion, luminescence; P11712; hit rate 20% among 96,000; AID 777; inhibition, % at 5 µM;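 active = blocking of liver enzyme CYP2C9 beyond about 50% at 5 µM, limit read from the data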
Target sequence (P11712 whole entry, looked up): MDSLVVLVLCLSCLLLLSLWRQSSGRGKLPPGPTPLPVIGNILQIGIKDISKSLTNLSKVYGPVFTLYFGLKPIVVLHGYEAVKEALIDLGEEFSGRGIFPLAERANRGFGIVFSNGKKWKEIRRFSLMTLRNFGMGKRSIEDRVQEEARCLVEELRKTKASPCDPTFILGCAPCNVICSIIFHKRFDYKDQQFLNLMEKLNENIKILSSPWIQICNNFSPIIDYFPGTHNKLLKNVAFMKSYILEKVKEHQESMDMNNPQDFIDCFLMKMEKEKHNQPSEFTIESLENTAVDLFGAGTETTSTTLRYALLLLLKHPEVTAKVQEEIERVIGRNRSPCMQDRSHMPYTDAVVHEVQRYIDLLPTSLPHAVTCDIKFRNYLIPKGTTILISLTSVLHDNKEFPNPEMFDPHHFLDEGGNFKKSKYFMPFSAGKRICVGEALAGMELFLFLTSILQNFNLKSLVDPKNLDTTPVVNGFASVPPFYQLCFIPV
CYP2C9 activ: activators of human CYP2C9; P11712; hit rate 1.4% among 96,000; activation factor at 5 µM; recombinant CYP2C9, luciferin-H conversion, luminescence; active compounds read high; factor 1 = untreated enzyme, 0 = blocked;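 active = activation factor of 2 or more for CYP2C9 at a 5 µM dose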;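 note: 0 = sulfaphenazole-blocked wells and 1 = vehicle-only wells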
CYP2C19 inhib: inhibitors of human CYP2C19; CYP2C19 Supersomes, luciferin-H EGE luminescence, 30 min; inhibition, % at 5 µM; AID 778; hit rate 21% among 96,000;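 active = CYP2C19 inhibition above a set limit at 5 µM in the primary screen, cut at about 50% in these data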;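 note: plate controls were negative control wells for no effect and 2.5 mM tranylcypromine positive control for full effect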
Measles CPE: protection of cells from measles virus; Measles virus-infected cells, CPE protection, absorbance; protection (pct of control), % at 4 µM; hit rate 1.5% among 140,000; in the data active = protection mostly above about 24%, no sharp cut-off; inactive = mostly below about 26%
The depositor's hits bear a star; . = no result given.

SMILES	CYP2C19 act	CYP2C9 inh	CYP2C9 activ	CYP2C19 inhib	Measles CPE
O=C(Cc1csc(Nc2nc(=S)[nH]c3ccccc23)n1)NCc1ccc(Cl)cc1	0.4	83*	0.2	56*	6
CSC1=C(C#N)C(c2ccc3c(c2)OCO3)C2=C(CCCC2=O)N1 (configuration not stated)	.	.	.	.	9
O=[N+]([O-])c1ccc(Sc2nccn2Cc2ccccc2)cc1	0	70*	0.3	96*	2
O=C(NCCC1=CCCCC1)C1CCN(C(=O)c2ccc(Br)cc2)CC1	.	.	.	.	30*
Cc1[nH]c2ccccc2c1C(=O)Cn1c(=O)oc2ccccc21	0.4	58*	0.4	62*	9
N#Cc1c2n(c3c(=O)n(CC(=O)c4ccc(Br)cc4)cnc13)CCCC2	0.5	14	0.9	53*	3
CCOc1cc(N2CCOCC2)c(OCC)cc1NC(C)C(=O)N1CCC(C)CC1 (configuration not stated)	.	.	.	.	3
Fc1ccccc1N1CCN(CCCNc2ccc3nncn3n2)CC1	0.6	2	1	37	17
CCOC(=O)c1c(C)nc2c(C#N)cnn2c1C	0.4	-7	1.1	63*	54
CSc1nsc(SC)c1NC(=O)OCc1ccccc1	0.1	28	0.7	89*	21
COC(=O)c1ccc(COC(=O)c2ccccc2OC)cc1	.	.	.	.	3
COC(=O)c1c(CSc2ccc(Cl)cc2)noc1C(=O)NCc1ccco1	1	9	0.9	0	7
COc1nc(-c2ccccc2)c2c(c1C#N)CC(C)(C)OC2	0.2	47	0.5	78*	7
CCN1C(c2ccccc2)C(C)C(=O)C(C)C1c1ccccc1 (configuration not stated)	0.3	88*	0.1	65*	10
O=C(OCCN1C(=O)c2ccccc2C1=O)C1CCN(S(=O)(=O)c2cccs2)CC1	0.1	97*	0	86*	23
CC12COC3(C(=O)Nc4nccs4)CC1CCC32C (configuration not stated)	0.4	5	1	60*	7
COC(=O)C1=C(C)OC(N)=C(C#N)C1c1ccco1 (configuration not stated)	.	.	.	.	5
O=C(c1ccc(CS(=O)(=O)c2ccccc2)o1)N1CCN(c2ncccn2)CC1	0.5	64*	0.4	54*	13
COc1ccc(C(=O)N2CCC(C(=O)NCc3ccccn3)CC2)cc1	1.1	-16	1.2	-12	14
CC(NC(=O)N(Cc1ccccc1)Cc1ccc2c(c1)OCO2)(C(F)(F)F)C(F)(F)F	0.1	93*	0.1	86*	16
CC(C)CCNC(=O)Cn1c2c(c(-c3ccccc3Cl)cc1=O)CCC2	0.9	62*	0.4	13	5
CC(C)CC(c1nnnn1Cc1ccccc1)N1CCN(C(=O)c2ccco2)CC1 (configuration not stated)	0.1	65*	0.3	87*	2
CN(CC(=O)NC(=O)NCc1ccccc1)Cc1cccc(Cl)c1Cl	.	.	.	.	9
CCOc1cc(OCC)nc(S(C)(=O)=O)n1	.	.	.	.	4
CCOc1ccc(NC(=O)c2ccccc2OCC(=O)c2ccccc2)cc1	0.4	88*	0.1	61*	45
SMILES	CYP2C19 act	CYP2C9 inh	CYP2C9 activ	CYP2C19 inhib	Measles CPE
COc1ccc2c(c1)C(=NNC(=O)c1ccccn1)c1cc(OC)ccc1-2	.	.	.	.	0
COc1cc(OC)c(C2CC(=O)N3CN(c4ccccc4)CSC3=C2C#N)cc1OC (configuration not stated)	0.9	38	0.6	15	19
COc1ccccc1-n1c(SCC(=O)N2CCCC2)nc2cccnc21	1.1	-6	1.1	-8	3
c1ccc(CCn2nnnc2C(c2cccnc2)N2CCN(c3nc4ccccc4s3)CC2)cc1 (configuration not stated)	0.4	36	0.6	59*	16
COc1cccc(N2CCN(C3CC(=O)N(c4ccc(C)c(Cl)c4)C3=O)CC2)c1 (configuration not stated)	1.1	2	1	-13	19
CC(=O)c1cc2c(cc1NC(=O)CCCC(=O)O)OCO2	1.2	-16	1.2	-23	7
Cc1c(C(=O)c2ccc(Cl)c(Cl)c2)cnc2cc3c(cc12)OCO3	.	.	.	.	3
FC(F)(F)c1nc2nncn2c2c1CCCCC2	0.9	-1	1	6	10
COc1ccc(C(=O)N(Cc2ccco2)Cc2cccs2)c(O)c1	0.1	95*	0	88*	3
COc1cc(/C=C2/S/C(=N/S(=O)(=O)c3ccccc3)NC2=O)c([N+](=O)[O-])cc1OC	0.9	99*	0	7	3
CN1C(=O)c2cccc(NCCCCCCN3C(=O)c4ccccc4C3=O)c2C1=O	0.7	75*	0.3	32	10
COc1ccc(CNC(=O)CN(c2cccc(OC)c2)S(C)(=O)=O)cc1	0.1	17	0.8	87*	.
CC(=O)Nc1cccc(N2C(=O)CC(Cc3ccccc3)C2=O)c1 (configuration not stated)	0.8	-41	1.4	19	35
CCn1cc(C(=O)N2CCc3ccccc32)c(=O)c2cc(S(=O)(=O)N(C)C3CCCCC3)ccc21	.	.	.	.	22
O=C(c1ccco1)N1CCN(C(=O)c2ccccc2OC(=O)C23CC4CC(CC(C4)C2)C3)CC1	0.2	65*	0.3	79*	7
O=C(Nc1ccc2nc(-c3ccc(Br)o3)[nH]c2c1)c1cccs1	0.5	67*	0.3	45	4
COc1ccc(C(=O)NCCn2ccc3ccccc32)cc1	0.2	-20	1.2	78*	17
CN(Cc1ccccc1)C(=O)CCn1c(=O)oc2ccccc21	0.1	-4	1	93*	21
Cn1c2ccccc2c2cc(C(=O)OCC(=O)N3CC(=O)Nc4ccccc43)sc21	0.1	-104	2*	86*	7
Cc1ccc(NS(=O)(=O)c2ccc(CCC(=O)N3CCOCC3)cc2)cc1	0.8	12	0.9	19	9
CCOC(=O)c1c(NC(=O)CSC(=S)N(C)C)sc(C)c1C	.	.	.	.	21
CC(=O)Nc1sc(C)c(C)c1C(=O)OC1CCOC1=O (configuration not stated)	0.4	77*	0.2	55*	37*
CCc1nnc(SCc2cn3c(C)cc(C)nc3n2)n1N	1.2	-26	1.3	-20	4
O=C(COC(=O)C1CCC(=O)N1)Nc1cc(Cl)ccc1Cl (configuration not stated)	.	.	.	.	38
COc1cc(NC(=O)c2ccccc2)c(OC)cc1NC(=O)CN1CCOCC1	0.9	16	0.8	8	6
SMILES	CYP2C19 act	CYP2C9 inh	CYP2C9 activ	CYP2C19 inhib	Measles CPE
O=C(CN(Cc1ccccc1F)C(=O)c1ccco1)NCc1ccc(F)cc1	0.6	-20	1.2	37	5
CCCCn1c(SCc2c(C)noc2C)nc2cc(S(N)(=O)=O)ccc21	0.9	34	0.7	6	4
O=C(CC1(O)C(=O)N(C/C=C/c2ccccc2)c2ccccc21)c1ccccn1 (configuration not stated)	0.1	82*	0.2	92*	13
O=C(NC(=S)NCCN1CCOCC1)c1ccccc1Cl	0.5	-8	1.1	54*	7
O=C(NCc1ccco1)Nc1ccc(Br)cc1	0.4	64*	0.4	64*	13
COC(=O)c1sccc1NC(=O)Cc1ccc(Br)cc1	.	.	.	.	17
COc1cc(NS(=O)(=O)c2cccc3nsnc23)c(C(=O)O)cc1OC	1.2	31	0.7	-16	23
